Screening data (PubChem BioAssay)
Shown are actives, neighbours in structure and some others; about 12% of the full set was active somewhere.
USP30 block = human USP30 deubiquitinase inhibition. Q70CQ3. inhibition, % at 25 µM. purified USP30, Ub-rhodamine cleavage fluorescence. 47,000 compounds, 5.3% hits
USP17 block = inhibitors of human USP17 deubiquitinase; inhibition, % at 50 µM; 47,000 compounds, 6.5% hits; A8MUK1; purified USP17, Ub-rhodamine cleavage fluorescence, 3 h; AID 1645855
OTUD3 inh = inhibitors of human OTUD3 deubiquitinase | 47,000 compounds, 0.7% hits | purified OTUD3, Ub-rhodamine fluorescence, 2 h | Q5T2D3 | inhibition, % at 25 µM
Target sequence (Q5T2D3 whole entry, looked up): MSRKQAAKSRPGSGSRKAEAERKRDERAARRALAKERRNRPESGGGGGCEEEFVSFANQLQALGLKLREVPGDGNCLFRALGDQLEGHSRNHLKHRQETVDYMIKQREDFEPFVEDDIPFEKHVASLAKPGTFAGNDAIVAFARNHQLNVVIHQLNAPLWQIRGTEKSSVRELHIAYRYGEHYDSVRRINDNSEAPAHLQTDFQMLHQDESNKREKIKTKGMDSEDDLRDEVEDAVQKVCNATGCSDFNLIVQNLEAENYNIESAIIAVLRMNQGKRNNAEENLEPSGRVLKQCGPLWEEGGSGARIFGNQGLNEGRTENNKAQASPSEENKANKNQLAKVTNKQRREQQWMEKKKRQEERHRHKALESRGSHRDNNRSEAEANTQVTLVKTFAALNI
USP28 inh = inhibitors of human USP28 deubiquitinase | Q96RU2 | purified USP28, Ub-rhodamine cleavage fluorescence, 30 min | inhibition, % at 25 µM | 47,000 compounds, 3% hits | AID 1645857
Numbers stand for hits; - = inactive; . = no result shown. Cut-off read from the data, not from the text of the source: active = inhibition above about 30%; inactive = the rest.

SMILES	USP30 block	USP17 block	OTUD3 inh	USP28 inh
CCOC(=O)c1ccc(NC(=O)C2CCCN(c3nc(-c4ccc(OC)cc4)no3)C2)cc1 (stereo unspecified)	37	-	-	-
CC1=C(C(=O)OC2CCCC2C)C(c2ccc3c(c2)OCO3)NC(=O)N1 (stereo unspecified)	-	-	-	-
COc1cccc(NC(=O)Cn2cnc3c(c2=O)CCN(Cc2ccccc2)C3)c1	-	.	-	-
Cc1sc2ncnc(-n3ncc(C#N)c3N)c2c1-c1ccccc1	.	-	-	.
CC1CCCN(c2ccc(-c3noc(CN4CCOCC4)n3)cn2)C1 (stereo unspecified)	-	-	-	-
O=C(NCc1ccc2c(c1)OCO2)c1cc2ccccc2s1	-	-	-	41
Cc1nn(-c2ccc(Cl)cc2)c2[nH]c(=O)c(CNCc3ccc(F)cc3)cc12	-	-	-	-
Cc1ccc(C2=NCCNC3=C2C(c2ccccc2F)N(c2ccccc2)C3=O)cc1 (stereo unspecified)	36	-	-	-
CC(=O)Nc1ccc(SCC(=O)c2cc(C)n(CC3COc4ccccc4O3)c2C)cc1 (stereo unspecified)	-	-	-	-
COc1ccc(/C=C/C(=O)Nc2nc3n(n2)C(c2ccccc2)CC(=O)N3)cc1 (stereo unspecified)	31	-	-	-
CSc1cccc(NC2c3ccccc3C(=O)N2c2cccnc2)c1 (stereo unspecified)	-	-	-	-
COc1ccc(C(CC(=O)NCc2cccc(OC)c2)n2cccc2)cc1 (stereo unspecified)	-	37.7	-	-
COc1ccc(C(=O)NC(c2ccc(Cl)cc2)C2CC2)cc1 (stereo unspecified)	-	-	-	-
CC1=C[C@H]2N(c3ccc(C)cc31)[C@H](C(=O)C(C)(C)C)[C@@H](C(=O)c1ccccc1)[C@]21C(=O)Nc2ccccc21	-	41	-	-
Cc1ccccc1-c1noc(COc2ccc(C(N)=O)cc2)n1	-	-	-	40
COc1ccc(CNc2nccn(-c3ccc4c(c3)OCO4)c2=O)cc1OC	-	-	-	-
COc1cc(/C=C(/C(=O)O)c2ccc(-c3ccccc3)cc2)cc(OC)c1OC	-	38	-	-
Cc1nn(-c2ccccc2)c(C)c1C(=O)OCC(=O)Nc1cccc(C#N)c1	-	-	-	66
COc1ccc(NC(=O)N2CCN(C3=CC4=NC(C)CN4C=N3)CC2)c(C)c1 (stereo unspecified)	-	-	-	-
CNC(=O)c1cnn2c(C3CCCN(c4cc(C)ncn4)C3)ccnc12 (stereo unspecified)	-	-	-	-
CCOC(=O)Cc1cc(=O)n2[nH]c(-c3ccc(C)cc3)cc2n1	-	31	-	-
CCOc1cc2c(cc1OCC)C(c1ccc(Cl)cc1)N(c1ccc(C(=O)O)cc1)C(=O)C2 (stereo unspecified)	31	-	-	-
COc1ccc(N2CCN(CCCNC(=O)c3ccc4c(=O)n(CCc5ccccc5)c(=O)[nH]c4c3)CC2)cc1	-	-	-	-
CCCOc1ccc(C(=O)Nc2ccc(S(=O)(=O)Nc3cc(C)nc(C)n3)cc2)cc1	-	-	57.2	45.4
O=C(Cc1ccc(-n2c(=O)c3ccccc3n(Cc3cccc(F)c3)c2=O)cc1)NC1CCCC1	-	-	-	-
SMILES	USP30 block	USP17 block	OTUD3 inh	USP28 inh
O=S(=O)(Cc1noc(-c2ccccc2)n1)c1ccc(F)cc1	.	-	-	.
CCOc1ccc(NCc2nc3ccccc3n2Cc2ccccc2)cc1	-	-	-	-
Cc1ccc(S(=O)(=O)N2CCC3(CC2)NC(=O)c2ccccc2N3)cc1C	-	58.1	-	-
Cc1ccccc1CNC(=O)C1CCCN(S(=O)(=O)N2CCCCCC2)C1 (stereo unspecified)	39	-	-	-
O=C(Nc1ccc(F)c(F)c1)NC(CO)Cc1c[nH]c2ccccc12 (stereo unspecified)	-	-	-	-
CCCn1c(=O)c2cc(C(=O)Nc3ccccc3)nn2c2ccccc21	-	31	-	-
CC1CCN(S(=O)(=O)c2ccc(C(=O)Nc3ccc(S(N)(=O)=O)cc3)cc2)CC1	68	-	-	-
O=C(NCCc1ccccc1)c1cc(OCc2ccccc2)nc2ccccc12	-	-	-	-
CCOC(=O)c1ccc(OCc2nc(-c3ccc(OC)c(OC)c3)no2)cc1	-	-	-	-
COc1cccc(NC(=O)Cn2c(C(F)(F)F)nc3ccccc32)c1	.	-	-	.
COc1ccc(C(CC(=O)Nc2ccc(Cl)cc2F)NC(=O)C(F)(F)F)cc1 (stereo unspecified)	-	30.7	-	-
CN(c1ccc(Oc2ccc(C(F)(F)F)cn2)cc1)S(=O)(=O)c1ccccc1	-	38	-	-
CCOc1ccccc1NC1c2ccccc2C(=O)N1c1cccnc1 (stereo unspecified)	-	43	-	-
O=C1C[C@@H](O)[C@H](O)[C@@]23O[C@@]12C1(Oc2cccc4cccc(c24)O1)[C@@H]1O[C@@H]1[C@@H]3O	-	81.3	33.1	46.5
Cc1nc2nc(CNc3ccccc3)nn2c(C)c1Cl	-	-	-	46.9
